# FBW7 act: FBW7 E3 ligase activators, primary screen, biochemical, AlphaScreen, human; F-box/WD repeat-containing protein 7 (Homo sapiens), Q969H0; AlphaScreen FBW7–phospho-cyclin E peptide binding, activator screen; normalized activity (activation), % at 26.1 µM; 650,000 tested, 0.13% active; AID 1259310, 2017; in the data active = normalized activity above about 1.9%;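 also: purified mutant Fbw7 with reduced substrate affinity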
# Target sequence (Q969H0 whole entry, looked up): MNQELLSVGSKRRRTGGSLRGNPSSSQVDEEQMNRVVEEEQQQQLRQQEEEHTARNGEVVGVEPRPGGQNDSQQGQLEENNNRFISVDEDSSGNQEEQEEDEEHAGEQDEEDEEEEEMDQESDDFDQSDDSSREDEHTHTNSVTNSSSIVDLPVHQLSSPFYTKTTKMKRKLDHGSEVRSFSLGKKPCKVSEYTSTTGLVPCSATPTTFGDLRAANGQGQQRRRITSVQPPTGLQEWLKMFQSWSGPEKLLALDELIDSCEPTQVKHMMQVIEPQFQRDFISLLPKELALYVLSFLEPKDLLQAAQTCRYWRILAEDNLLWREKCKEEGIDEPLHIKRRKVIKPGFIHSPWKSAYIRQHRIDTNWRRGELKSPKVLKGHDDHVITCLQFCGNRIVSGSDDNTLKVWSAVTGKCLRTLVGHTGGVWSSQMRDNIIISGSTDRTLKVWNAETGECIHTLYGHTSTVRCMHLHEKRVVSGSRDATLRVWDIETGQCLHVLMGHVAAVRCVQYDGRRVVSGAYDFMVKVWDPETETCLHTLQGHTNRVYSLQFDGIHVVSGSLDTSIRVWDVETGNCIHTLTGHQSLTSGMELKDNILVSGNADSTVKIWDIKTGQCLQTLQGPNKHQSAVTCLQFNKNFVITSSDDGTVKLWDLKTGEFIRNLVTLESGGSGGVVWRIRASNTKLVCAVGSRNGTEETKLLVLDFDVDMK
# TEAD-YAP block: TEAD-YAP interaction inhibition, primary screen, TEAD-YAP interaction inhibitor project, luminescence, HEK-TIYL cells; TEAD-Gal4/YAP UAS-luciferase luminescence; AID 1259422, 2018; inhibition, % at 9.12 µM; 640,000 tested, 1.4% active; in the data active = inhibition above about 32%
# GPR151 ag: activators of human GPR151, primary screen, cell-based, PathHunter beta-arrestin, luminescence; activation, % at 11.2 µM; PathHunter beta-arrestin GPR151 cells; 650,000 tested, 1% active; in the data active = activation above about 4.9%
# MITF primary: MITF inhibitors, primary screen, biochemical, AlphaScreen, human; AlphaScreen MITF homodimerization, bead proximity signal; inhibition, % at 2.6 µM; 650,000 tested, 0.91% active; AID 1259374, 2018; in the data active = inhibition above about 50%
# GPR151 confirm: GPR151 activators, triplicate retest, confirmation, cell-based, PathHunter beta-arrestin, luminescence. GPR151 PathHunter beta-arrestin cells, 90 min; % of EA-reagent control over plate median. 6,700 tested, under 10 active. activation, % at 11.2 µM. shares compounds with GPR151 ag;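 active = mean percent activation across replicates above the confirmation screen cutoff of 4.91%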
# GPR119 ag: GPR119 activators in beta-arrestin cells, counter-screen for GPR151 activator project, cell-based, PathHunter beta-arrestin, luminescence, triplicate; 6,700 tested, 0.3% active; shares compounds with GPR151 ag; activation, % at 11.2 µM; 90 min; 0 = compound-well median, 100 = enzyme-acceptor control;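 active = mean percent activation in the counterscreen above 29.09%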;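 also: counterscreen on off-target GPR119 to flag nonselective hits from the GPR151 activator screen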
# Numbers stand for hits; i = inactive; nt = no result given. Sampled rows, rich in hits. Any-hit rate of the full collection: about 3.4%.
SMILES,FBW7 act,TEAD-YAP block,GPR151 ag,MITF primary,GPR151 confirm,GPR119 ag
CCCCNC(=O)/C(=C/c1ccco1)NC(=O)c1ccccc1I,i,i,9.2,i,i,i
COc1ccc(-c2cc(C(F)(F)F)n3nc(C(=O)Nc4cccc(C)c4Cl)c(Cl)c3n2)cc1OC,i,i,i,i,nt,nt
O=C(CCc1ccccc1)Nc1ccccc1C(=O)NCc1ccccc1,i,i,8.0,i,i,i
COc1ccc(C=NC2CC(C)N(C)CC2C)cc1 (stereo unspecified),i,i,i,i,nt,nt
CC(NC(=O)C(=O)NCCO)c1ccccc1 (stereo unspecified),i,i,i,i,nt,nt
COc1cc(CN2CCC(C)CC2)c([N+](=O)[O-])cc1OC,i,i,i,i,nt,nt
CC1(C)CC(C(CCN)c2ccc(F)cc2)CCO1 (stereo unspecified),i,i,i,i,nt,nt
O=C1CCCN1CCCNc1nc(NCc2cccc(C(F)(F)F)c2)c2ncn(C3CCCCC3)c2n1,i,i,5.9,i,i,i
Cc1ccc(S(=O)(=O)N/N=C/c2ccccc2O)cc1,i,i,i,i,nt,nt
O=C(c1ccc(NS(=O)(=O)c2ccccc2)cc1)N1CCCC1,i,i,7.2,i,i,i
O=C(N/N=C/c1ccc([N+](=O)[O-])cc1)c1ccc(Br)cc1,i,i,7.8,i,i,i
COc1ccc(C2/C(=C(\O)c3ccccc3)C(=O)C(=O)N2c2nc3ccccc3s2)c(OC)c1 (stereo unspecified),i,i,i,i,nt,nt
CC(C)C(=O)NC(C)c1nnc2n1CCN(Cc1ccco1)CC2 (stereo unspecified),i,i,12,i,i,i
Cc1sc2ncnc(NCC(C)O)c2c1C (stereo unspecified),i,i,4.9,i,i,i
COc1ccc(N2C(=O)c3cccnc3C2O)cc1 (stereo unspecified),i,i,i,i,nt,nt
O=C(c1cc(-c2cccnc2)nc2ccc(Cl)cc12)N1CCN(c2ncccn2)CC1,i,i,i,i,nt,nt
CCCSc1ncnc2c1c(-c1ccccc1)cn2-c1cccc(F)c1,i,i,7.6,i,i,i
CC(c1nccs1)N(C)C(=O)CC1(c2cccc(F)c2)CC(=O)N(C)C1=O (stereo unspecified),i,i,i,i,nt,nt
CCOC(=O)c1c(C)oc2ccc(OC/C=C/c3ccccc3)cc12,i,i,i,i,nt,nt
O=S(=O)(c1ccc(Nc2nc3ccccc3n3nnnc23)cc1)N1CCOCC1,i,i,5.1,i,i,i
CC(=O)c1ccc(S(=O)(=O)N2CCN(c3cccc(C)c3)C(C)C2)cc1 (stereo unspecified),i,i,i,i,nt,nt
CCCCN(C)c1nnc(NC(=O)Nc2ccc(CC(=O)OCC)cc2)s1,i,i,i,i,nt,nt
O=C(Nc1ncc(Cc2ccc(Cl)cc2Cl)s1)c1ccc(Cl)cc1,i,i,5.7,i,i,i
Cc1sc2ncn(CC(=O)NCc3ccccn3)c(=O)c2c1C,i,i,5.1,i,i,i
CCC(C)(C)C1CCC(NC(=O)C(=O)Nc2ccccc2)CC1 (stereo unspecified),i,i,6.3,i,i,i
SMILES,FBW7 act,TEAD-YAP block,GPR151 ag,MITF primary,GPR151 confirm,GPR119 ag
C=CCOc1ccc(/C=C2/C(=O)NC(=O)N(c3ccc(OCC)cc3)C2=O)cc1OCC,i,i,7.6,i,i,i
O=C(Nc1ccc(-c2cccc(F)c2)cc1)C1CCCN(C(=O)c2cscn2)C1 (stereo unspecified),i,i,i,i,nt,nt
COc1ccc(-c2c(C)oc3cc(OCC(=O)OC(C)C)ccc3c2=O)cc1OC,i,i,i,i,nt,nt
CCNC(=S)N1CCN(Cc2ccc(F)cc2)CC1,i,i,6.6,i,i,i
CCCSc1nnc2c(n1)OC(c1ccc(SC)cc1)Nc1ccccc1-2 (stereo unspecified),i,i,5.6,i,i,i
O=C1NC(N2CCOCC2)=N/C1=C/c1ccc2c(c1)OCO2,i,i,9.4,i,i,i
N#CCSc1nc2cc(C(=O)N3CCN(c4ccccc4)CC3)ccc2c(=O)n1C1CCCCC1,i,i,11.1,i,i,i
COCCn1c(=NC(=O)c2ccc(S(=O)(=O)N(C)C)cc2)sc2cc(OC)ccc21,i,i,i,i,nt,nt
COc1ccc(CCN2C(=O)NC(NC(C)=O)(C(F)(F)F)C2=O)cc1OC (stereo unspecified),i,i,5.0,i,i,i
O=C(c1ccccc1Br)N1CCN(S(=O)(=O)c2ccccc2)CC1,i,i,i,i,nt,nt
O=C(N/N=C/c1ccccc1Cl)c1cccs1,i,i,i,i,nt,nt
CCOc1cc(CNn2nnnc2N)cc(Cl)c1OCC(=O)NC(C)(C)C,i,i,5.2,i,i,i
COC(=O)CN1C(=O)COc2cc(S(=O)(=O)N3CCCCCC3)ccc21,i,i,5.8,i,i,i
CC(C)(C)c1nc(N2CCCCC2)c2ccccc2n1,i,i,i,i,nt,nt
Cc1ccc(OCC(=O)OCc2c(C)noc2C)cc1C,i,i,8.0,i,i,i
COCCNc1nc(-c2ccccc2)nc2ccccc12,i,i,i,i,nt,nt
CN(C)CCOCCOc1cccc(Oc2ccccc2)c1,i,i,i,i,nt,nt
Cc1cccc(NS(=O)(=O)c2nnc(NC(=O)c3ccccc3F)s2)c1,i,i,i,i,nt,nt
O=C(Nc1nc(-c2ccc(I)cc2)cs1)c1ccc(Cl)s1,i,i,5.5,i,i,i
CCOc1cc(C)c(C(C)C)cc1S(=O)(=O)N(CC)CC,i,i,15.6,i,i,i
Nc1nnc(SCC(=O)OCC(=O)Nc2ccc(Br)cc2F)s1,i,i,6.2,i,i,i
Cc1cc(S(=O)(=O)NCc2ccsc2)ccc1F,i,i,i,i,nt,nt
Cn1c(SCC(=O)Nc2ccc(Br)cc2)nnc1-c1ccc(N)cc1,i,i,5.3,i,i,i
NC(=O)c1ccc(-c2ccc(C(=O)Nc3ccc(N4CCOCC4)cc3)s2)cc1,i,i,i,i,nt,nt
CC(Oc1ccccc1)C(=O)Nc1ccccc1O (stereo unspecified),i,i,5.3,i,i,i
Cc1ccc(Cn2c(CN(C)Cc3ccccc3)nc3c2c(=O)n(C)c(=O)n3C)cc1,i,i,i,i,nt,nt
COc1ccc(S(=O)(=O)N2CCCCC2C(=O)O)cc1OC (stereo unspecified),i,i,i,i,nt,nt
COc1ccc2c(c1)CCC2C(=O)Nc1cc(Nc2ccccc2-c2ncn[nH]2)ccn1 (stereo unspecified),i,i,i,i,nt,nt
O=C(COc1ccccc1Cl)NC1CCCCCC1,i,i,4.9,i,i,i
